{
  "source": "paper PMC7862700",
  "about": "“An all-to-all approach to the identification of sequence-specific readers for epigenetic DNA modifications on cytosine”",
  "assay_in_all_cases": "DAPPL (digital affinity profiling via proximity ligation, sequencing); 10 mM Tris-HCl pH 7.5, 50 mM NaCl, 1 mM DTT, 4% glycerol, room temperature, 30 min; GST-TFs on glutathione beads, 16-mer random dsDNA library, 0.1% formaldehyde crosslink after washing; high values mean tight binding",
  "key": {"[1]": {"target": "T1, FEV (Homo sapiens, UniProt Q99581 1-238)", "T1 sequence": "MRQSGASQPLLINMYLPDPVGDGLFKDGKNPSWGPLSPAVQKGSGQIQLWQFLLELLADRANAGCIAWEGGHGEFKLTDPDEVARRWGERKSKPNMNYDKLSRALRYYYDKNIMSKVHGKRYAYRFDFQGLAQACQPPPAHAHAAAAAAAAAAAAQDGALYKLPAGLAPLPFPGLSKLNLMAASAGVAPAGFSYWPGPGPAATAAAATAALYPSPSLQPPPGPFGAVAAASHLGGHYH", "settings": "protein: recombinant; tags: N-terminal GST; dsDNA, one strand shown", "in_short": "(§1)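 Pools were built from human transcription factors expressed in yeast as GST fusions, captured on glutathione beads and DNA-barcoded, along with a tag-only sample. Incubation with 200 nmole of a 16-mer random double-stranded DNA library lasted 30 min at room temperature in Tris/NaCl/DTT/glycerol buffer, and was followed by washing, 0.1% formaldehyde crosslinking, proximity ligation, PCR amplification and Illumina NextSeq500 sequencing. Binding signal is the quotient of each hexamer's read frequency for a factor and its frequency for the tag-only sample.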"}, "[2]": {"target": "ETV5 (Homo sapiens, UniProt P41161 1-510)", "sequence (P41161 whole entry)": "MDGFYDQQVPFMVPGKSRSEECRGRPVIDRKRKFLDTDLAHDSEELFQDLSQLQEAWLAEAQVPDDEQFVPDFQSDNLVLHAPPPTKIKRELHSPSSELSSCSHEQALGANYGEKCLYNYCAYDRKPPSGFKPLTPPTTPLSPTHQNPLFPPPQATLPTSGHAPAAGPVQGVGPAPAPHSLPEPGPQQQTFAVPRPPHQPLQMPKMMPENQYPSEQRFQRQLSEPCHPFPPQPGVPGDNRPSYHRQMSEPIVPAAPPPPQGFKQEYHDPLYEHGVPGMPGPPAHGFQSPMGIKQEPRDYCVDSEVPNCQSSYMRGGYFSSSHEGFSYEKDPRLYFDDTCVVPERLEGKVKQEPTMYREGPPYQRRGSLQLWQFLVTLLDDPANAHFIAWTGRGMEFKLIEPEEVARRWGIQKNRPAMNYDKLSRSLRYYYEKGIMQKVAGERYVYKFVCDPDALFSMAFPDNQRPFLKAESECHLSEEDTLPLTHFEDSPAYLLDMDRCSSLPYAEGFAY", "settings": "protein: recombinant; tags: N-terminal GST; dsDNA, one strand shown", "in_short": "as §1"}, "[3]": {"target": "HSF1 (Homo sapiens, UniProt Q00613 1-529)", "sequence (Q00613 whole entry)": "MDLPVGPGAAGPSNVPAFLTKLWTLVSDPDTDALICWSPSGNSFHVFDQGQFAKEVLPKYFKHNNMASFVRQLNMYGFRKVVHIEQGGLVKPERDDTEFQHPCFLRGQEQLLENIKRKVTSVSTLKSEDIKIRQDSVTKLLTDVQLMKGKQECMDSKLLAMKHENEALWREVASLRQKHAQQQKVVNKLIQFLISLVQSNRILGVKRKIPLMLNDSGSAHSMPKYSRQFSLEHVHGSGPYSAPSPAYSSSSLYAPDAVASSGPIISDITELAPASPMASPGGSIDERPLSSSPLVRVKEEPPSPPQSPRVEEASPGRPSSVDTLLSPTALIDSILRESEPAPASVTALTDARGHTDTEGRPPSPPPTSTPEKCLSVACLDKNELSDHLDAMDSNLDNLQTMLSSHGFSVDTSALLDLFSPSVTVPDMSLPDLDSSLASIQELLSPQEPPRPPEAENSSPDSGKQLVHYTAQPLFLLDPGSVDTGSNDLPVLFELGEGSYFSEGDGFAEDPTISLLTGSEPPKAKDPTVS", "settings": "protein: recombinant; tags: N-terminal GST; chain copies: 3; dsDNA, one strand shown", "in_short": "as §1"}, "[4]": {"target": "T2, SPIC (Homo sapiens, UniProt Q8N5J4 1-248)", "T2 sequence": "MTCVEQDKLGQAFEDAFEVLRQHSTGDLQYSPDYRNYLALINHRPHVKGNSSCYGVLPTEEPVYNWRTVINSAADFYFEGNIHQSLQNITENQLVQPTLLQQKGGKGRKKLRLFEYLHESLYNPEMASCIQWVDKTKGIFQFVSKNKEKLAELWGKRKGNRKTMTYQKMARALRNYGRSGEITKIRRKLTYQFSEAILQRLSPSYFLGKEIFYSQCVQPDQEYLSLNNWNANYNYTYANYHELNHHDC", "settings": "protein: recombinant; tags: N-terminal GST; dsDNA, one strand shown", "in_short": "as §1"}, "[5]": {"target": "ELF4 (Homo sapiens, UniProt Q99607 1-663)", "sequence (Q99607 whole entry)": "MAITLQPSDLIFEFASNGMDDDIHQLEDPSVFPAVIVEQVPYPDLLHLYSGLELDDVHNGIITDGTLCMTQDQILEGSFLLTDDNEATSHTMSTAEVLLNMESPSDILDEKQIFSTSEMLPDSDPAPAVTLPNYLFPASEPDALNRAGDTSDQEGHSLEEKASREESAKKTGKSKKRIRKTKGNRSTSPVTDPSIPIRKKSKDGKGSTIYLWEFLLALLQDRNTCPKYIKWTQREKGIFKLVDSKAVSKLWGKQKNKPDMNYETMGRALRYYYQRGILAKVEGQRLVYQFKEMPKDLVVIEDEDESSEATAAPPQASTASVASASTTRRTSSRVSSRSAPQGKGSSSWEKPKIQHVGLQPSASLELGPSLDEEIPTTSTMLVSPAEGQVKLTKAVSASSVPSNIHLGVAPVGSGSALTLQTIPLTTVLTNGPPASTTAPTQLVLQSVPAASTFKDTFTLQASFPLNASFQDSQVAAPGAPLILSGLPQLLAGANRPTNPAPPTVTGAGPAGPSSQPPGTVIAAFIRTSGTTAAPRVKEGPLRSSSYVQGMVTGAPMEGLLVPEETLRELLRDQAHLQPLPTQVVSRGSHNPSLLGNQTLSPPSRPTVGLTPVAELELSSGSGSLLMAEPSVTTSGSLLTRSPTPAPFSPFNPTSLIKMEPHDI", "settings": "protein: recombinant; tags: N-terminal GST; dsDNA, one strand shown", "in_short": "as §1"}, "[6]": {"target": "T3, ELK4 (Homo sapiens, UniProt P28324-2 1-405)", "T3 sequence": "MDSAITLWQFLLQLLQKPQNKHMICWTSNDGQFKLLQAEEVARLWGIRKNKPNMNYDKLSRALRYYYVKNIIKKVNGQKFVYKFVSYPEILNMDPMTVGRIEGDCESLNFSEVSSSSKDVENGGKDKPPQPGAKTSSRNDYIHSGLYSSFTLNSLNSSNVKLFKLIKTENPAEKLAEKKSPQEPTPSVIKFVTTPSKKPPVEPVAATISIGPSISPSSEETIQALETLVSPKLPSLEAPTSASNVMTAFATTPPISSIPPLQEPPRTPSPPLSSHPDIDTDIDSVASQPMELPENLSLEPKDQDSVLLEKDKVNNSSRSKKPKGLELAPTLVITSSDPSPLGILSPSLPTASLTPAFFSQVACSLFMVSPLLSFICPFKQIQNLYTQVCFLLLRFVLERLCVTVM", "settings": "protein: recombinant; tags: N-terminal GST; dsDNA, one strand shown", "in_short": "as §1"}, "[7]": {"target": "T4, ETV2 (Homo sapiens, UniProt O00321 1-342)", "T4 sequence": "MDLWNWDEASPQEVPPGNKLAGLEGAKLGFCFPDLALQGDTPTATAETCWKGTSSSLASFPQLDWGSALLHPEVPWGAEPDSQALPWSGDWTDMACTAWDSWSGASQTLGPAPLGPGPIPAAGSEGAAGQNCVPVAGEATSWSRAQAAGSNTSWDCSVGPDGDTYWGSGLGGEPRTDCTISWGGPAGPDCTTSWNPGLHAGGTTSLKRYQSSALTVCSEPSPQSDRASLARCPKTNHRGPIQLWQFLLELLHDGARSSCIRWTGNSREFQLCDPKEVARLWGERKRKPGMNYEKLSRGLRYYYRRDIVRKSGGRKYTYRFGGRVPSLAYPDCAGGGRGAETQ", "settings": "protein: recombinant; tags: N-terminal GST; dsDNA, one strand shown", "in_short": "as §1"}, "[8]": {"target": "T5, ELF3 (Homo sapiens, UniProt P78545 1-371)", "T5 sequence": "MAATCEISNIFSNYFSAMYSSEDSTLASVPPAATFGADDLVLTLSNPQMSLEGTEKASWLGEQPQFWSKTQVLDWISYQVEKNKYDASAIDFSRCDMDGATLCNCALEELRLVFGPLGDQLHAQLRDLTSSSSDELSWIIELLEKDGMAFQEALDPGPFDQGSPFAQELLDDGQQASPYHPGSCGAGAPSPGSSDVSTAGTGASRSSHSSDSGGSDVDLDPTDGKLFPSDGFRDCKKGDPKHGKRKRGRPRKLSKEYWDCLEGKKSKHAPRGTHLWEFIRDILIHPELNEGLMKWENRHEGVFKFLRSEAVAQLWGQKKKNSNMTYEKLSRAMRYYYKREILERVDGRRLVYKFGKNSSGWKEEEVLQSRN", "settings": "protein: recombinant; tags: N-terminal GST; dsDNA, one strand shown", "in_short": "as §1"}, "[9]": {"target": "CRX (Homo sapiens, UniProt O43186 1-299)", "sequence (O43186 whole entry)": "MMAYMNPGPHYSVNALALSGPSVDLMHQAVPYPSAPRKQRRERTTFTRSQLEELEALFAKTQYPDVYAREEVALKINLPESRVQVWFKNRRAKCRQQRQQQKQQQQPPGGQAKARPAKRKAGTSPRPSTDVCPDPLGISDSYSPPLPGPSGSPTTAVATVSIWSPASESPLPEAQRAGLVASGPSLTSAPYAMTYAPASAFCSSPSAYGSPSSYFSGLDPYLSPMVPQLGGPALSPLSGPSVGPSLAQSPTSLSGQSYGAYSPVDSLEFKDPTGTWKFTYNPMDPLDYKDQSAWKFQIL", "settings": "protein: recombinant; tags: N-terminal GST; dsDNA, one strand shown", "in_short": "as §1"}, "[10]": {"target": "ETV1 (Homo sapiens, UniProt P50549 1-477)", "sequence (P50549 whole entry)": "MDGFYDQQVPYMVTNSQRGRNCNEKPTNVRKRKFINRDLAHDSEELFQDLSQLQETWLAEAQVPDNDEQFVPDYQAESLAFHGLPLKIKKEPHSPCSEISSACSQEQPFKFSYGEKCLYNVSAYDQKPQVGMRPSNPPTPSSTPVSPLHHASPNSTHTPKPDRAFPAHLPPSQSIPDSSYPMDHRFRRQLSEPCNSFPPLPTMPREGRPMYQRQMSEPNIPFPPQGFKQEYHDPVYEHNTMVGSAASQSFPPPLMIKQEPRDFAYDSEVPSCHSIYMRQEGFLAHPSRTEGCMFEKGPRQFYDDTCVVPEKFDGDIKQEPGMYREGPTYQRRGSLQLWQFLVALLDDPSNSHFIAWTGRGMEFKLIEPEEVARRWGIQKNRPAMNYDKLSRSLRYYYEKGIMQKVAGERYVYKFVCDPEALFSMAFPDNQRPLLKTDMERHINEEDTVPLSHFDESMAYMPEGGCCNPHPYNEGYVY", "settings": "protein: recombinant; tags: N-terminal GST; dsDNA, one strand shown", "in_short": "as §1"}},
  "data": [
    {"sequence": "TTGGTA", "values": [
      {"measurement": "binding signal", "setting": "[1]", "result": "1.17 fold enrichment (6-mer frequency, TF over GST control)"},
      {"measurement": "binding signal", "setting": "[2]", "result": "1.23 fold enrichment (6-mer frequency, TF over GST control)"},
      {"measurement": "binding signal", "setting": "[3]", "result": "1.16 fold enrichment (6-mer frequency, TF over GST control)"},
      {"measurement": "binding signal", "setting": "[4]", "result": "1.2 fold enrichment (6-mer frequency, TF over GST control)"},
      {"measurement": "binding signal", "setting": "[5]", "result": "1.25 fold enrichment (6-mer frequency, TF over GST control)"},
      {"measurement": "binding signal", "setting": "[6]", "result": "1.34 fold enrichment (6-mer frequency, TF over GST control)"},
      {"measurement": "binding signal", "setting": "[7]", "result": "1 fold enrichment (6-mer frequency, TF over GST control)"},
      {"measurement": "binding signal", "setting": "[8]", "result": "1.25 fold enrichment (6-mer frequency, TF over GST control)"},
      {"measurement": "binding signal", "setting": "[9]", "result": "1.34 fold enrichment (6-mer frequency, TF over GST control)"},
      {"measurement": "binding signal", "setting": "[10]", "result": "1.24 fold enrichment (6-mer frequency, TF over GST control)"}
    ]}
  ]
}
